The list is not random: actives were taken first. Their share in the collection is about 0.97%.
RPL19A-GFP yeast – alters RPL19A-GFP fluorescence in TOR pathway yeast screen. S. cerevisiae RPL19A-GFP strain, flow cytometry, 3 h; hits give low values. percent response vs DMSO, % at 10 µM. 330,000 tested, 0.3% active. AID 2025;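 active = percent response vs DMSO below 50%; inconclusive = fewer than 70 events counted for the yeast strain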;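 also: median channel GFP fluorescence of the barcoded RPL19A-GFP strain; lower means less RPL19A-GFP as with rapamycin TOR inhibition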
LAP4-GFP MLPCN – modulators of TOR pathway LAP4-GFP in S. cerevisiae; GFP response vs DMSO, % at 10 µM; S. cerevisiae LAP4-GFP multiplex, flow cytometry GFP, 3 h; median GFP as percent of DMSO wells; AID 2023; 320,000 tested, 0.34% active;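 active = GFP response vs DMSO above a set limit, about the screen mean plus 3 SD, cut at about 150% in these data; inconclusive = under 70 cell events counted for the yeast strain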
CIT2 TOR yeast – modulators of TOR pathway CIT2-GFP in S. cerevisiae | GFP response vs DMSO, % at 10 µM | 320,000 tested, 0.065% active | S. cerevisiae CIT2-GFP strain, flow cytometry, 3 h; 100 means same as DMSO wells;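 active = GFP response relative to DMSO above a set limit, near the screen mean plus 3 SD, cut at about 150% in these data; inconclusive = Fewer than 70 cells measured for a yeast strain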;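 also: ratio of well median GFP fluorescence to mean of DMSO wells on the plate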
AGP1 TOR yeast – modulators of TOR pathway AGP1-GFP in S. cerevisiae | 320,000 tested, 0.02% active | GFP response vs DMSO, % at 10 µM | S. cerevisiae AGP1-GFP multiplex flow cytometry, 3 h; GFP as percent of DMSO wells;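 active = GFP response relative to DMSO above a set limit, near screen average plus 3 SD, cut at about 150% in these data; inconclusive = fewer than 70 cells counted for the yeast strain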;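 also: median GFP channel fluorescence of the gated AGP1 strain per well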
GASC-1 inh – human JMJD2C demethylase inhibition; 330,000 tested, 0.069% active; Q9H3R0; GST-JMJD2C(1-420) H3K9me3 demethylation, DELFIA europium; inhibition, % at 2.35 µM;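 active = more than half of a compound's replicate wells show inhibition beyond 50%, single wells judged on their own value; inconclusive = some, but no more than half, of replicates pass 50% inhibition; inactive = no replicate passes 50% inhibition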;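 also: signal counts dimethyl H3K9 product captured on neutravidin plate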
Target sequence (Q9H3R0 1-420 limits assumed): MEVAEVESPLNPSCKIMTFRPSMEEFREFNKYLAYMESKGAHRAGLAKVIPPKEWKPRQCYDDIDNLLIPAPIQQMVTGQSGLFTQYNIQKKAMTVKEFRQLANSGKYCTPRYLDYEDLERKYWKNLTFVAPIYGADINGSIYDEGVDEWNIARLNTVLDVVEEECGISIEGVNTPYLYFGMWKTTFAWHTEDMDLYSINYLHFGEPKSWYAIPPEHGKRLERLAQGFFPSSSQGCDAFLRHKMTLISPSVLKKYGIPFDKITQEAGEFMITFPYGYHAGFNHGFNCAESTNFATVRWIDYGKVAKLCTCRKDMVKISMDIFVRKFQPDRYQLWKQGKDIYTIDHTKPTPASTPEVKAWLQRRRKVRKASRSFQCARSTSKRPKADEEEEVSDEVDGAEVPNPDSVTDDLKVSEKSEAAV
MEP2 TOR yeast – alters MEP2-GFP fluorescence in TOR pathway yeast screen; S. cerevisiae MEP2-GFP strain, flow cytometry GFP, 3 h; 100% = DMSO control level; GFP response vs DMSO, % at 10 µM; 330,000 tested, 0.51% active;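 active = GFP response versus DMSO above a set limit, roughly screen mean plus 3 SD, cut at about 180% in these data; inconclusive = fewer than 70 cells counted for a yeast strain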;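 also: median GFP fluorescence of the barcode-gated MEP2-GFP cells per well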
A number is an active result; 0 = inactive; ? = inconclusive; - = no result given; ! = not confirmed by another sample; [ ] = dose if it differs, or a comment.

SMILES	RPL19A-GFP yeast	LAP4-GFP MLPCN	CIT2 TOR yeast	AGP1 TOR yeast	GASC-1 inh	MEP2 TOR yeast
CC(C)=NOC(=O)c1c(C)noc1-c1snnc1C	0	0	?	0	0	603[may fluoresce violet]
COc1ccccc1CNC(=O)C1CCN(S(=O)(=O)c2ccc(-n3cnnn3)cc2)CC1	0	0	?	?	0	608.8[may fluoresce violet]
CCOc1ccc(NC(=O)NCCCN2CCCC2)cc1	39[may fluoresce violet]	0	?	?	0	251[may fluoresce violet]
Nc1nnc(CSCc2ccccc2Cl)s1	0	0	0	0	0	0
CCN(C(=O)COC(=O)CCC(=O)c1cccs1)c1c(N)n(Cc2ccccc2)c(=O)[nH]c1=O	0	0	0	0	0	0
N#CC1(NC(=O)COC(=O)c2ccccc2SCC(=O)N2CCCC2)CCCCC1	0	0	0	0	0	0
Cc1ccc2c(CN3CCC(C(N)=O)CC3)cc(=O)oc2c1C	0	0	0	0	0	0
CCCCCn1c(=N)c(S(=O)(=O)c2ccc(Cl)cc2)cc2c(=O)n3cccc(C)c3nc21	0	0	?	?	0	297[may fluoresce violet]
O=C(NCc1cccc(C(F)(F)F)c1)N1CCN(C(=O)c2ccccc2)CC1	0	0	0	0	0	0
CC(=O)N1CCN(c2ccccc2NC(=O)COc2ccc(Br)cc2)CC1	0	0	0	0	0	0
O=S1(=O)C=C(Sc2nnc(-c3ccccc3)o2)c2ccccc21	0	257.6[may fluoresce violet]	?	0	0	0
Cc1cccc(C)c1NC(=O)c1nc(S(=O)(=O)Cc2ccccc2)ncc1Cl	0	0	0	0	0	0
N#C/C(=C\c1c(N2CCCCCC2)nc2ccccn2c1=O)C(=O)NC1CCS(=O)(=O)C1 (centres undefined)	0	0	0	0	0	181
N#C/C(=C\c1c(N2CCOCC2)nc2ccccn2c1=O)C(=O)NC1CCS(=O)(=O)C1 (centres undefined)	0	0	?	0	0	598[may fluoresce violet]
C[C@]12C=CC(=O)C=C1CC[C@@H]1[C@@H]2[C@@H](O)C[C@@]2(C)[C@H]1CC[C@]2(O)C(=O)COC(=O)CCC(=O)NCCc1ccc(O)cc1	0	0	0	0	0	0
CCOc1ccc(Nc2nc(N)c([N+](=O)[O-])c(NCc3ccccc3)n2)cc1	0	0	0	0	0	0
O=C(Nc1ccc(Cl)cc1)C1CC=CCC1C(=O)OCC(F)(F)C(F)F (centres undefined)	37[may fluoresce violet]	0	?	0	0	266[may fluoresce violet]
O=C(C[n+]1cc(Br)cc2ccccc21)c1ccc(Cl)cc1	24[may fluoresce violet]	0	?	?	0	454[may fluoresce violet]
Cc1ccc(SCC(=O)NNC(=O)CCS(=O)(=O)c2ccccc2)cc1	0	0	0	0	0	0
CS(=O)(=O)N1CCN(c2nnc(-c3ccccc3)c3ccccc23)CC1	0	0	?	?	0	230[may fluoresce violet]
O=[N+]([O-])c1ccc2oc(C(O)c3cccc(Cl)c3)cc2c1 (centres undefined)	0	0	0	0	0	0
Cc1nc2c(-c3ccc(F)cc3)cnn2c(N)c1-c1ccccc1	0	165.3	0	0	0	0
O=C(Cn1c(=O)cnc2ccccc21)NC1CCC(O)CC1 (centres undefined)	47[may fluoresce violet]	0	?	?	0	0
COc1ccc2c(c1)CC/C(=C/c1cc(OC)c(OC)c(OC)c1)C2=O	0	0	0	0	0	0
NC(=O)C1CCN(C(=O)c2cnn(-c3ccccc3)c2NC(=O)c2cccc(F)c2)CC1	0	0	0	0	75	0
SMILES	RPL19A-GFP yeast	LAP4-GFP MLPCN	CIT2 TOR yeast	AGP1 TOR yeast	GASC-1 inh	MEP2 TOR yeast
COc1ccc(CNC(=O)C2CCNCC2)cc1	0	0	?	?	0	473.6[may fluoresce violet]
CC(C(=O)NC1(C#N)CCCCC1)N(C)CC(=O)Nc1ccc(Cl)c(Cl)c1 (centres undefined)	0	0	0	0	0	0
CCc1ncc(CN2CCC(C(=O)Nc3cccc(-c4cscn4)c3)CC2)cn1	0	0	0	0	0	0
COC(=O)C1=C(C)NC(C)=C(C(=O)OC)C1c1ccc(OC(=O)c2oc3ccccc3c2C)c(OC)c1	0	0	157	0	0	0
COC(=O)c1c(N)n(-c2ccc(NC(C)=O)cc2)c2nc3ccccc3nc12	42[may fluoresce violet]	0	?	?	0	365[may fluoresce violet]
COc1ccc(-c2cc3nc4n(c(=O)c3s2)CCCCC4)cc1	0	0	0	0	0	0
O=C(Nc1ccccc1Cl)NC1(C(=O)N2CCCC2)CCCCC1	32[may fluoresce violet]	0	?	?	0	377[may fluoresce violet]
Nc1c2ccccc2nc2ccccc12	37[may fluoresce violet]	0	?	?	0	206![may fluoresce violet]
Cc1cc(=O)n(-c2ccc3ccccc3n2)[nH]1	0	164.6	0	0	0	0
O=C(COc1ccc(F)cc1)Nc1ccccc1N1CCOCC1	0	0	0	0	0	0
O=C(O)c1ccc2c3c(ncnc13)-c1ccccc1C2=O	0	170	0	0	0	0
Cc1ccnc(NS(=O)(=O)c2ccc(NC(=O)CCc3ccccc3)cc2)n1	0	0	0	0	0	0
CCC(=O)N1N=C(c2ccc(Cl)cc2)CC1c1ccco1 (centres undefined)	0	0	0	0	0	0
N/C(=N\OC(=O)c1ccc(Cl)cc1)c1ccn[nH]1	0	0	152	0	0	0
O=C(O)c1ccc(-c2ccc(/C=c3/sc4nc5ccccc5n4c3=O)o2)cc1Cl	28[may fluoresce violet]	0	?	?	0	783[may fluoresce violet]
CCn1cc(C(=O)NCC(=O)OC)c2cc(OC)c(OC)cc2c1=O	0	0	0	0	0	0
COCCNc1nc(C)cc(-c2cc(C(=O)NC3CCCC3)on2)n1	0	0	0	0	0	0
Cc1ccc(C(=O)CC2SC(N)=NC2=O)cc1 (centres undefined)	0	0	0	0	0	0
O=C(/C=C/c1ccco1)Oc1cc(Br)cc(/C=N/NC(=O)c2ccccc2O)c1	37[may fluoresce violet]	0	?	0	0	296[may fluoresce violet]
Cc1cccn2c(=O)c3cc(C(=O)NCCc4ccccc4)c(=N)n(CCCn4ccnc4)c3nc12	0	0	0	-	0	208
Cc1cc([N+](=O)[O-])ccc1NC(=O)c1cccc(NC(=O)C(C)C)c1	0	0	?	?	0	191[may fluoresce violet]
N=c1c(C(=O)NCC2CCCO2)cc2c(=O)n3ccccc3nc2n1Cc1ccccc1 (centres undefined)	?	0	?	?	0	211.9[may fluoresce red and violet]
CC1CC(C)CN(C(=O)COC(=O)c2c[nH]c3ccccc23)C1 (centres undefined)	0	0	0	0	0	0
Cn1c(CCNC(=O)C2CCCCC2)nc2cc(NC(=O)c3cccs3)ccc21	-	-	-	-	0	-
CCOCC(=O)Nc1ccc2c(c1)OCCO2	29.0[may fluoresce violet]	0	?	?	0	261.3[may fluoresce violet]
COc1cc(/C=C/C(=O)OCC(=O)NC2CC2)cc(S(=O)(=O)N2CCc3ccccc32)c1OC	0	0	0	0	0	0
